# The supplement of paper PMC3334620
# Over roughly 33,000 sequences, “E-score (-0.5 to 0.5)” has its median near -0.036; the highest 2% begin near 0.37. This excerpt belongs to a sample that is enriched for the highest values.
# Target: T1, Yer064c (UniProt P40041)
# T1 sequence: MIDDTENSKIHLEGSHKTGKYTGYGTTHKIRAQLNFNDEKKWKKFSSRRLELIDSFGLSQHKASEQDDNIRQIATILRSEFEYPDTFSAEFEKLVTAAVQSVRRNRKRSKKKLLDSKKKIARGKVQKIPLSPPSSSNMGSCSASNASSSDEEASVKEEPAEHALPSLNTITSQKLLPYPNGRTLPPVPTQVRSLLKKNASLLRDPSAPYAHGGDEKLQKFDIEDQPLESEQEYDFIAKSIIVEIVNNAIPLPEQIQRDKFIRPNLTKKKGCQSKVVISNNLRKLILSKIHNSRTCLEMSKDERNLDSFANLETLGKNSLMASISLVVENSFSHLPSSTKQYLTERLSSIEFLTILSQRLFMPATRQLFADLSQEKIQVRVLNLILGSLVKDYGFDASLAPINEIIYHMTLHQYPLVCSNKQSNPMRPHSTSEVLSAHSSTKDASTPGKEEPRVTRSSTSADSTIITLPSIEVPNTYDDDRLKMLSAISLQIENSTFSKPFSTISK
# Assay: PBM E-score (8-mer binding enrichment) (E-score (-0.5 to 0.5)); higher = stronger / more preferred TF binding
# Conditions: protein concentration: 200 nM; construct: GST-full length
# How it was run: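 E-scores (a modified Wilcoxon-Mann-Whitney statistic) were assigned by the Universal PBM Analysis Suite to every ungapped eight-base word pooled with its reverse complement. The input came from universal all-10-mer Agilent arrays made double-stranded by primer extension and probed with GST-tagged yeast transcription factors at about 100-200 nM. Fluorescent anti-GST detected bound protein, and masliner normalised the scans.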
row,Sequence,PBM E-score
1,AGTCGCTG,0.303
2,ACATGAGT,0.375
3,ATCAGTCG,0.296
4,TGGGCTAA,-0.0729
5,AAGACTCA,0.48
6,ATGTGGAG,0.0652
7,ACCCACCC,0.111
8,AGAGTCGC,0.396
9,GATCATAC,-0.0115
10,AACGTGGG,-0.189
11,TATAGTGA,0.134
12,AGTCAGTC,0.442
13,AACTCACC,0.275
14,AGCCATGG,0.268
15,CGTTAGTC,0.45
16,AGAGTCAG,0.457
17,AGTCGCTA,0.371
18,AATACCAG,-0.0862
19,ACTCTCAT,0.112
20,AATGGGGA,-0.288
21,AGCTGACT,0.458
22,TCTAATAA,0.115
23,TACTTACA,-0.0596
24,AGCCGGCA,-0.176
25,AAGAATAG,0.0215

row,Sequence,PBM E-score
1,ATTGGCTA,0.0683
2,ATCCTCGC,-0.043
3,CCCCGTAA,-0.0314
4,ACAAGAGT,0.149
5,AAGATTCG,0.205
6,ATGTCTCA,0.414
7,ACCAACGA,-0.0117
8,ACGCGTGC,-0.0231
9,GATTCTCA,0.221
10,GACTACCC,0.42
11,ATGAGTCC,0.442
12,AAGTGATC,0.103
13,AGTCGCTC,0.382
14,ACGGAGCG,-0.0547
15,ATTGACTC,0.445
16,AGGAGTAA,0.177
17,TAGACTGA,0.122
18,ACTAAGTA,0.235
19,ATCAGTCC,0.0464
20,AGAGTCGA,0.291
21,CTGGACAG,0.0136
22,AGACTCAC,0.457
23,CTCAGTGA,0.235
24,ACTCAGGG,0.311
25,AGACGACG,-0.265

row,Sequence,PBM E-score
1,TCTACTCA,0.202
2,GACTATGA,0.435
3,ACGATTAC,0.185
4,ACAGCGAC,0.00958
5,TAGCTAAA,0.0446
6,ACAACTGC,-0.0478
7,ACGCTGTA,-0.00895
8,CACTACAA,0.0688
9,CCATGCCA,-0.113
10,AGTTAGCG,-0.0192
11,ACTCATGG,0.34
12,TAGTCGAA,0.243
13,CCTAATCC,-0.33
14,GGTCAGTA,-0.0314
15,AGACTAAA,0.398
16,GTAGCCAA,-0.0169
17,CTCGATGC,-0.0842
18,AACTCCTA,-0.137
19,AGGTGAAA,0.0659
20,GAGTACCA,0.252
21,AAGACCAG,-0.0791
22,AACTCCAA,0.0471
23,ACAACTCT,0.175
24,GTTAATTA,0.0895
25,CGCCTTTA,0.0724

row,Sequence,PBM E-score
1,GCCAAAAA,0.0564
2,CGGAATCC,-0.0704
3,CAATCAGC,0.317
4,CGAACTCA,0.225
5,ATCCGGAC,-0.228
6,ACTCAATG,0.302
7,AGGACTGC,0.13
8,CGTCAGGC,-0.19
9,ACCACTCT,-0.0617
10,TACTCACA,0.367
11,ATAATCAA,0.269
12,AAGAAACG,-0.028
13,GGTCACAC,-0.00398
14,AACTCCGC,-0.0186
15,TATACTCA,0.317
16,CTAGTCTC,0.278
17,AGACTAGC,0.251
18,GCATATGA,0.14
19,GAGTCGTA,0.453
20,ACATGAAT,0.175
21,TACGCATA,-0.0887
22,CACGAGTG,-0.125
23,AAACATTG,-0.0364
24,CTGTGGAA,0.0224
25,AAAGACAT,-0.156

row,Sequence,PBM E-score
1,CCGCCTAC,-0.132
2,ACAGAGTG,0.0565
3,GGTGATGA,0.191
4,AATCTTAT,0.207
5,AAGGGAGA,0.039
6,AACGAGTC,0.42
7,ACGTCAAC,0.0642
8,TAGTCGCA,0.412
9,ACTCAACG,0.288
10,CAGACGAG,-0.0357
11,TAGACTCA,0.413
12,ATTGACAC,0.0304
13,ATTTAATC,0.366
14,CCGGTGAG,0.0747
15,ACTTCGAA,0.166
16,CATCACGA,0.132
17,CACTCTAA,0.149
18,CGAAGTCA,0.437
19,CGGGTAAC,-0.0478
20,CATCAGCA,-0.143
21,AATCACGG,0.322
22,ATGTAGCA,-0.146
23,AGTCAACA,0.441
24,GAATAGCC,-0.0409
25,TGCGGACA,-0.121

row,Sequence,PBM E-score
1,AGTAATCG,0.186
2,CCTCACCG,-0.033
3,ATCCTGGG,-0.0196
4,AAAGAGCA,-0.0916
5,AGTCGTGC,0.371
6,GGTGATAA,-0.111
7,TCGACCAA,-0.188
8,CCTTCAGC,-0.126
9,ATTTGGCG,-0.116
10,GACAGTTA,-0.103
11,GGTCAGAC,0.0361
12,GCTCATTA,-0.044
13,ACGACTCT,0.404
14,CGGCGATA,0.143
15,AATCAGAG,0.269
16,ATGAAATA,-0.0533
17,AACCGCAG,-0.0549
18,ACGGCGGA,-0.0257
19,AGATCTAA,-0.0235
20,GGCGAATA,-0.0639
21,CTACTCAA,0.162
22,AGCGACGG,-0.139
23,AGGAGTCC,0.297
24,CGGGACCA,-0.208
25,ACGATCCG,-0.0916

row,Sequence,PBM E-score
1,AGCAGTCA,0.412
2,ACGACTTA,0.276
3,CTCAACCA,0.152
4,GCACTGAC,0.131
5,CATTCGAA,0.0908
6,ACACATTG,0.0326
7,CAATCATG,0.369
8,CTAGAGTA,0.138
9,CTGGAGTC,0.39
10,ATCAAATC,0.21
11,AAATAGTT,-0.0372
12,CATTAATC,0.271
13,AACTTTGC,-0.113
14,AGGTAGTC,0.407
15,AACGACAC,-0.105
16,GGTCAAAA,0.0441
17,TGATTTAA,0.407
18,AGACTAAG,0.383
19,GACTCCAA,0.418
20,CATCGCAC,-0.211
21,CATGATTA,0.453
22,CTCACTCC,0.0635
23,ATGATTCG,0.437
24,AACCAACC,-0.128
